# Where a name gives a salt, the structure may show the parent alone.
# System: Danio rerio larvae (5 dpf)
# Test: startle response to 20-s acoustic pulses, difference vs DMSO (percentage points (treated minus DMSO)); higher = more of the behaviour than the DMSO vehicle control
# Details: 10 µM; exposure time: 3 h pre-incubation + 3 h imaging
# Protocol: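 5-dpf wild-type zebrafish larvae were imaged in 96-well plates. They were treated with 190 Tocris FDA-approved drugs at 10 µM (1 µl/ml DMSO) for 3 h before and 3 h during imaging at 28.5 °C, 48 larvae per drug. Automated image analysis gave % time moving and optomotor responses. Values are drug group mean minus DMSO vehicle mean (n=844), in percentage points, for 10 behaviours.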
row,SMILES,startle response to 20-s acoustic pulses
1,Nc1nc(Cl)nc2c1ncn2[C@@H]1O[C@H](CO)[C@@H](O)[C@@H]1F [Clofarabine],5.05
2,COCCc1ccc(OCC(O)CNC(C)C)cc1 (stereo not given) [Metoprolol tartrate],6.66
3,N[C@@H]1[C@H]2CN(c3nc4c(cc3F)c(=O)c(C(=O)O)cn4-c3ccc(F)cc3F)C[C@@H]12 [Trovafloxacin mesylate],-7.29
4,CC(=O)O[C@H]1C(=O)[C@@]2(C)[C@H]([C@H](OC(=O)c3ccccc3)[C@]3(O)C[C@H](OC(=O)[C@H](O)[C@@H](NC(=O)c4ccccc4)c4ccccc4)C(C)=C1C3(C)C)[C@]1(OC(C)=O)CO[C@@H]1C[C@@H]2O [Taxol],-0.529
5,NS(=O)(=O)Cc1noc2ccccc12 [Zonisamide],8.21
6,CN(C)CCc1c[nH]c2ccc(Cn3cncn3)cc12 [Rizatriptan benzoate],4.29
7,Clc1ccc2nsnc2c1NC1=NCCN1 [Tizanidine hydrochloride],-1.69
8,C=CC(=O)N1CCC[C@@H](n2nc(-c3ccc(Oc4ccccc4)cc3)c3c(N)ncnc32)C1 [Ibrutinib],3.06
9,COCCCOc1cc(C[C@@H](C[C@H](N)[C@@H](O)C[C@H](C(=O)NCC(C)(C)C(N)=O)C(C)C)C(C)C)ccc1OC [Aliskiren hemifumarate],-0.0432
10,CN(CCOc1ccc(NS(C)(=O)=O)cc1)CCc1ccc(NS(C)(=O)=O)cc1 [Dofetilide],0.873
11,NC(=O)OCC(COC(N)=O)c1ccccc1 [Felbamate],2.22
12,C/C(O)=C(\C#N)C(=O)Nc1ccc(C(F)(F)F)cc1 [Teriflunomide],-4.42
13,CCCN(CCC)S(=O)(=O)c1ccc(C(=O)O)cc1 [Probenecid],1.66
14,Nc1nc(NC2CC2)c2ncn([C@H]3C=C[C@@H](CO)C3)c2n1 [Abacavir hemisulfate],6.56
15,COc1cc([C@@H]2c3cc4c(cc3[C@@H](O[C@@H]3O[C@@H]5CO[C@@H](C)O[C@H]5[C@H](O)[C@H]3O)[C@H]3COC(=O)[C@H]23)OCO4)cc(OC)c1O [Etoposide],-1.98
16,Cc1cc2c(s1)Nc1ccccc1N=C2N1CCN(C)CC1 [Olanzapine],-0.064
17,CC(=O)S[C@@H]1CC2=CC(=O)CC[C@]2(C)[C@H]2CC[C@@]3(C)[C@@H](CC[C@@]34CCC(=O)O4)[C@H]12 [Spironolactone],1.64
18,OCCOCCN1CCN(C2=Nc3ccccc3Sc3ccccc32)CC1 [Quetiapine hemifumarate],-1.65
19,CN(C)CC/C=C1/c2ccccc2COc2ccc(CC(=O)O)cc21 [Olopatadine hydrochloride],0.514
20,COc1cccc2c1C(=O)c1c(O)c3c(c(O)c1C2=O)C[C@@](O)(C(=O)CO)C[C@@H]3O[C@H]1C[C@H](N)[C@H](O)[C@H](C)O1 [Doxorubicin hydrochloride],3.62

row,SMILES,startle response to 20-s acoustic pulses
1,CCCCC(=O)N(Cc1ccc(-c2ccccc2-c2nnn[nH]2)cc1)[C@H](C(=O)O)C(C)C [Valsartan],-0.147
2,C#C[C@]1(O)CC[C@H]2[C@@H]3CCC4=CC(=O)CC[C@@H]4[C@H]3CC[C@@]21CC [Levonorgestrel],-4.51
3,CC(C)c1nc(N(C)S(C)(=O)=O)nc(-c2ccc(F)cc2)c1/C=C/[C@@H](O)C[C@@H](O)CC(=O)O [Rosuvastatin calcium],-3.11
4,Cc1ccc(NC(=O)c2ccc(CN3CCN(C)CC3)cc2)cc1Nc1nccc(-c2cccnc2)n1 [Imatinib mesylate],5.5
5,CN1CCC[C@@H]1CCO[C@](C)(c1ccccc1)c1ccc(Cl)cc1 [Clemastine fumarate],-7.67
6,O=C(c1ccc(OCCN2CCCCC2)cc1)c1c(-c2ccc(O)cc2)sc2cc(O)ccc12 [Raloxifene hydrochloride],1.88
7,CC(C)C(=O)Nc1ccc([N+](=O)[O-])c(C(F)(F)F)c1 [Flutamide],-5.19
8,CC(C)(C(=O)c1cccnc1)c1cccnc1 [Metyrapone],3.51
9,CCN(CC)CCNC(=O)c1c(C)[nH]c(/C=C2\C(=O)Nc3ccc(F)cc32)c1C [Sunitinib malate],-2.32
10,Cc1cccc(C)c1OCC(C)N (stereo not given) [Mexiletine hydrochloride],0.873
11,O=C(O)c1cc(/N=N/c2ccc(S(=O)(=O)Nc3ccccn3)cc2)ccc1O [Sulfasalazine],-1.02
12,Nc1ncn([C@@H]2O[C@H](CO)[C@@H](O)[C@H]2O)c(=O)n1 [5-Azacytidine],2.64
13,O=c1[nH]c(=O)n([C@H]2C[C@H](O)[C@@H](CO)O2)cc1C(F)(F)F [Trifluorothymidine],1.37
14,CC(=O)O[C@]1(C(C)=O)CC[C@H]2[C@@H]3C=C(C)C4=CC(=O)CC[C@]4(C)[C@H]3CC[C@@]21C [Megestrol Acetate],-15.1
15,N#C[C@@H]1C[C@@H]2C[C@@H]2N1C(=O)[C@@H](N)C12CC3CC(CC(O)(C3)C1)C2 [Saxagliptin hydrochloride],4.85
16,CCCc1nn(C)c2c(=O)[nH]c(-c3cc(S(=O)(=O)N4CCN(C)CC4)ccc3OCC)nc12 [Sildenafil citrate],0.54
17,CO[C@H]1/C=C/O[C@@]2(C)Oc3c(C)c(O)c4c(O)c(c5c(nc6cc(C)ccn65)c4c3C2=O)NC(=O)/C(C)=C\C=C\[C@H](C)[C@H](O)[C@@H](C)[C@@H](O)[C@@H](C)[C@H](OC(C)=O)[C@@H]1C [Rifaximin],2.34
18,NS(=O)(=O)c1cc2c(cc1Cl)NC(C1CC3C=CC1C3)NS2(=O)=O (stereo not given) [Cyclothiazide],-0.96
19,COc1ccccc1OCCNCC(O)COc1cccc2[nH]c3ccccc3c12 (stereo not given) [Carvedilol],4.96
20,CN[C@H]1CC[C@@H](c2ccc(Cl)c(Cl)c2)c2ccccc21 [Sertraline hydrochloride],1.74

# — the supplement of paper PMC9023506
